Calls of active or inactive are those of the source. Unless noted, the rule behind the calls is not given here.
Key:
[1] = compounds binding Alexa647 anti-His antibody – biochemical, small-molecule microarray, 635 nm fluorescence, artefact control for SMM control protein annotation, primary screen (AID 1128); conditions: higher = more signal;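 note: score merges feature fluorescence with signal-to-noise for each printed compound spot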
[2] = test system: Human papillomavirus type 1a E7 protein (residues 1-88); test: HPV1a E7 small-molecule binders, primary screen, biochemical, small-molecule microarray, residues 1-88, 635 nm (AID 1129); conditions: small-molecule microarray binding, fluorescence 635 nm; higher = more signal
[3] = biological target: Focal adhesion kinase 1 (Homo sapiens) (UniProt Q05397); test: PTK2 protein binding on printed compound slides – biochemical, small-molecule microarray, 635/667 nm fluorescence, BSA, DTT, primary screen (AID 1130); conditions: 635 nm fluorescence, higher = more signal;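 note: composite of spot emission at 667 nm and signal to noise over triplicate slides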
Chain of Focal adhesion kinase 1 (Homo sapiens) (Q05397 whole entry, looked up): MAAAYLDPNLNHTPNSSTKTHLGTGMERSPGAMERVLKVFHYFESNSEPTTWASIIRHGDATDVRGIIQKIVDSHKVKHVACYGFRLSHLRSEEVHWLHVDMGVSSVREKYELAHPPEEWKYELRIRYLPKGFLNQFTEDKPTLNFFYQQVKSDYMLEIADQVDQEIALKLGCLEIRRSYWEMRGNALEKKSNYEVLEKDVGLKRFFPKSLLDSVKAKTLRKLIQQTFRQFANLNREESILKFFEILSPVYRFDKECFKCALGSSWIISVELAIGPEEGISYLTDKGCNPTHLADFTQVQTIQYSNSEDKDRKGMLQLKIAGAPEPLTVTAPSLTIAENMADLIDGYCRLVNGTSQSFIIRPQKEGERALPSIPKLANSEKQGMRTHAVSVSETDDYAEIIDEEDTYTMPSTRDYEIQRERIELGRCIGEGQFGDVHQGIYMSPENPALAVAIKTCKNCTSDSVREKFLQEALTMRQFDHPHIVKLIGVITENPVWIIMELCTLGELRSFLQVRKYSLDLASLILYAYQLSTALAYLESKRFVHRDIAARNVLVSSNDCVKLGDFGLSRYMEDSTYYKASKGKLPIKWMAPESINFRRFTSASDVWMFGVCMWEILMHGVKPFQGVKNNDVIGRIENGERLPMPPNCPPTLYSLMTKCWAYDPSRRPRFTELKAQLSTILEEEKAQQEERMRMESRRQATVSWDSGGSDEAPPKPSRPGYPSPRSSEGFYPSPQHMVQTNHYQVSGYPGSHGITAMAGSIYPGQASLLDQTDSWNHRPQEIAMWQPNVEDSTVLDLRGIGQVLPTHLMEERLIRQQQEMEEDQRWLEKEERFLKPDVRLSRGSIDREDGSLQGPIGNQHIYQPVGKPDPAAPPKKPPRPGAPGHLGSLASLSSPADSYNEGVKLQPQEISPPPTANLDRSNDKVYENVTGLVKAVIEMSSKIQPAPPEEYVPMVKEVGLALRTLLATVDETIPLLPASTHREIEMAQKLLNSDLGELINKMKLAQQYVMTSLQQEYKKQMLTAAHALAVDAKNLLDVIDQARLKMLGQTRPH

[4] = test system: Fibrinogen (Alexa647-labelled); test: Alexa647-fibrinogen binding to printed small molecules – biochemical, small-molecule microarray, 635/667 nm fluorescence, artefact control for SMM control-protein annotation, profiling panel (AID 1131); conditions: fibrinogen-A647 binding fluorescence, higher = more signal;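 note: z-score merges 667 nm fluorescence with per-spot signal-to-noise over triplicate slides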
[5] = biological target: Follistatin (Homo sapiens) (UniProt P19883); test: FST protein binding to printed compounds – biochemical, small-molecule microarray, 635/667 nm fluorescence, primary screen (AID 1132); conditions: 635 nm fluorescence, higher = more signal
Chain of Follistatin (Homo sapiens) (P19883 whole entry, looked up): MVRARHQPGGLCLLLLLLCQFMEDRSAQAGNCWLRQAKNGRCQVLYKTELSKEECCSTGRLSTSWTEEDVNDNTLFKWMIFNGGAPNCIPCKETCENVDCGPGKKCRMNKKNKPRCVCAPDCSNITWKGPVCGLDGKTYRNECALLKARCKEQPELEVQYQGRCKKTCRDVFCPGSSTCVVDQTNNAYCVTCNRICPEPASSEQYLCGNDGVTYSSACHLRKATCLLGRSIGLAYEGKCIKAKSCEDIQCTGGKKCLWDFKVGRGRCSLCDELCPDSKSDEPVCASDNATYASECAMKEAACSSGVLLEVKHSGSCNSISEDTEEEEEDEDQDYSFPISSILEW

[6] = biological target: Fibroblast growth factor 2 (Homo sapiens) (UniProt P09038); test: basic fibroblast growth factor binding to printed compounds – biochemical, small-molecule microarray, 635/667 nm fluorescence, primary screen (AID 1133); conditions: FGF2, fluorescence 635/667, higher = more signal
Chain of Fibroblast growth factor 2 (Homo sapiens) (P09038 whole entry, looked up): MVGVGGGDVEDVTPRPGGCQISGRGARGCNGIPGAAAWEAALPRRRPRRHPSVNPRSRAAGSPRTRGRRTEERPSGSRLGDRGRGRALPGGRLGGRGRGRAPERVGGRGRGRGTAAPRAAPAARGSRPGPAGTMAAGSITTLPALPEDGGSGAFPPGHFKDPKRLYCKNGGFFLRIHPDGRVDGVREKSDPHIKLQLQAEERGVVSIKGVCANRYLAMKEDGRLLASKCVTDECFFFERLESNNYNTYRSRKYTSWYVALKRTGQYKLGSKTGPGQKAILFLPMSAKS

[7] = JC-1 mitochondrial potential readout, lung cancer cells – cell-based, A549, JC-1 fluorescence, basal, 24 h, 100 nL, profiling panel (AID 1138); conditions: higher = more signal;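 note: A549 lung adenocarcinoma cells under basal conditions with no added stimulus; test concentration not given here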
Lefty1 = Lefty1 protein binding to printed compounds – biochemical, small-molecule microarray, 635/667 nm fluorescence, primary screen (AID 1139); conditions: fluorescence 635/667, higher = more signal
[8] = test system: wheat germ agglutinin (Triticum aestivum), Alexa647-labelled; test: Alexa647-WGA lectin binding to printed small molecules – biochemical, small-molecule microarray, 635/667 nm fluorescence, artefact control for SMM control-protein annotation, profiling panel (AID 1140); conditions: WGA-A647 binding, 635 nm fluorescence, higher = more signal;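 note: score merges 667 nm feature emission with signal to noise over triplicate slides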
[9] = biological target: Luciferin 4-monooxygenase (Photinus pyralis) (UniProt P08659); test: inhibition of purified Photinus pyralis luciferase – biochemical, luminescence, purified enzyme, 2006 set, primary screen (AID 1141); conditions: purified firefly luciferase, SteadyGlo luminescence, 30 min; higher = more signal, called active from +8 up or from −8 down;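 note: cell-free assay with purified firefly luciferase at 100 ng per well in PBS; test concentration not given here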
Chain of Luciferin 4-monooxygenase (Photinus pyralis) (P08659 whole entry, looked up): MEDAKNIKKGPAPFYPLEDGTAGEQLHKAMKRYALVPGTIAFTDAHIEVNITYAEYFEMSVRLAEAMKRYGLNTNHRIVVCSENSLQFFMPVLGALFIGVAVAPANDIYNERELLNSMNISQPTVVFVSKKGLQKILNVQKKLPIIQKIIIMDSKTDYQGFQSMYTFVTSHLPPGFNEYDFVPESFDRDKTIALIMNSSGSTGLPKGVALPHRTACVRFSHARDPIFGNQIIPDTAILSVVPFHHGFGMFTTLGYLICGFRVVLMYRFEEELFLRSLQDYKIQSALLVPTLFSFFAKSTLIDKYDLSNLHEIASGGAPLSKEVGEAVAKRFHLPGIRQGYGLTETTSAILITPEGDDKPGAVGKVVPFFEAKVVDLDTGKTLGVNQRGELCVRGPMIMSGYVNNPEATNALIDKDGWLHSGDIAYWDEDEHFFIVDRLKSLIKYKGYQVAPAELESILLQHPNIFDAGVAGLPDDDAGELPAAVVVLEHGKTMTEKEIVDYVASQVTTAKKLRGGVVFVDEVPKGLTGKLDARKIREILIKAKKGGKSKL

[10] = test system: Wnt5a (protein binding on small-molecule microarray); test: small molecules binding Wnt5a protein – biophysical, small-molecule microarray, 635/667 nm fluorescence, primary screen (AID 1142); conditions: 635 nm fluorescence, higher = more signal;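 note: fluorescence read at 667 nm with signal to noise per printed feature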
[11] = ATP-based viability of Huh7 replicon cells – cell-based, CellTiter-Glo luminescence, basal, 48 h, cytotoxicity control for HCV replication inhibitor project, primary screen (AID 1143); conditions: higher = more signal, called active from +8 up or from −8 down;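 note: Huh7 hepatoma cells carrying a hepatitis C replication reporter with no stimulus; test concentration not given here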
[12] = Pseudomonas biofilm growth suppression – PAO1 strain, BacTiter-Glo luminescence, LB-PBS, primary screen (AID 1144); conditions: P. aeruginosa PAO1 biofilm, 12 h, higher = more signal
[13] = basal CRE-LacZ reporter activity in PC12 – cell-based, unstimulated, primary screen (AID 1145); conditions: no forskolin, luminescence, 4.5 h, higher = more signal, called active from +8 up or from −8 down
[14] = forskolin-driven CRE-LacZ activity in PC12 – cell-based, CRE-LacZ reporter, forskolin-stimulated, primary screen (AID 1146); conditions: luminescence, 4.5 h, higher = more signal, called active from +8 up or from −8 down;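 note: PC12 cells with 6xCRE LacZ reporter stimulated by forskolin 10 µM; beta-galactosidase reporter signal reflecting CREB driven transcription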
[15] = biological target: Streptavidin (Streptomyces avidinii) (UniProt P22629); test: compounds binding control protein streptavidin – biophysical, small-molecule microarray, 635/667 nm fluorescence, artefact control for SMM compound annotation, primary screen (AID 1147); conditions: higher = more signal;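 note: signal reflects streptavidin binding to arrayed compounds as a control protein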
Chain of Streptavidin (Streptomyces avidinii) (P22629 whole entry, looked up): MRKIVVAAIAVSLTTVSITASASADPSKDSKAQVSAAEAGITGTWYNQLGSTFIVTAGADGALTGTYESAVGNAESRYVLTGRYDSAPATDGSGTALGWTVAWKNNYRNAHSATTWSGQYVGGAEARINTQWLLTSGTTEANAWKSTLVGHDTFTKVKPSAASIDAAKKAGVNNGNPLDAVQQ

[16] = probe aInhba binding on compound microarray – biochemical, small-molecule microarray, 635/667 nm fluorescence, primary screen (AID 1148); conditions: higher = more signal;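 note: score merges 667nm spot fluorescence with signal-to-noise for antibody binding to printed compounds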
Torsin-1A (Homo sapiens) [17] = biological target: Torsin-1A (Homo sapiens) (UniProt O14656); test: TOR1A wild-type binding on microarray – cell lysate, small-molecule microarray, lysate, 635/667 nm, primary screen (AID 1149); conditions: COS7 hTOR1A-WT lysate, 635 nm fluorescence, higher = more signal
Chain of Torsin-1A (Homo sapiens) (O14656 whole entry, looked up): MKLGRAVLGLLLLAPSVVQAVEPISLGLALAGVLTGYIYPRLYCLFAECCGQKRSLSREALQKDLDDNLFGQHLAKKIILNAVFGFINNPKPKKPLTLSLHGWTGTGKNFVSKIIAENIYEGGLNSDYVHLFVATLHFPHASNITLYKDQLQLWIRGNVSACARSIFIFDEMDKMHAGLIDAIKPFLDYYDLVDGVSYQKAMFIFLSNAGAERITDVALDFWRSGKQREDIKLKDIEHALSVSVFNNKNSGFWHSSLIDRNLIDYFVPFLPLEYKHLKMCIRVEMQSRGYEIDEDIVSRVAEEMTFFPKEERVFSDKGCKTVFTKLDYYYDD

Torsin-1A (Homo sapiens) [18] = biological target: Torsin-1A (Homo sapiens) (UniProt O14656); test: torsin A mutant lysate binding on microarrays – cell lysate, small-molecule microarray, COS7 lysate, 635/667 nm fluorescence, primary screen (AID 1150); conditions: COS7 hTOR1A mutant lysate, 635 nm fluorescence, higher = more signal;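 note: score pools 667 nm emission and signal to noise measuring lysate protein binding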
[19] = test system: Sonic hedgehog protein (Shh); test: Sonic hedgehog microarray binding compounds – biochemical, small-molecule microarray, 635/667 nm fluorescence, primary screen (AID 1151); conditions: 635 nm fluorescence, higher = more signal;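 note: Shh protein binding to compounds spotted on small-molecule microarray slides; score combines spot fluorescence intensity with signal-to-noise across triplicate slides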

Row | SMILES | composite z-score [1] | composite z-score [2] | composite z-score [3] | composite z-score [4] | composite z-score [5] | composite z-score [6] | z-score [7] | composite z-score (Lefty1) | composite z-score [8] | z-score [9] | composite z-score [10] | z-score [11] | z-score [12] | z-score [13] | z-score [14] | composite z-score [15] | composite z-score [16] | composite z-score (Torsin-1A (Homo sapiens) [17]) | composite z-score (Torsin-1A (Homo sapiens) [18]) | composite z-score [19]
1 | COc1ccc(CCNC(=O)[C@@H]2c3ccccc3C(=O)N(Cc3ccccc3)[C@H]2c2ccc(CO)cc2)cc1 | 0.597 | 0.529 | -0.0502 | -0.279 | 0.987 | 0.363 | 1.77 | 0.442 | 0.791 | 0.582 (inactive) | -0.039 | -2.05 (inactive) | -1.57 (inactive) | 0.971 (inactive) | -1.15 (inactive) | 0.0585 | -0.0195 | -0.447 | 0.954 | 0.832
2 | CCCC[C@@H](O)C1=C(COc2ccccc2)Cn2c(=O)n(-c3ccccc3)c(=O)n2[C@H]1CO | -0.265 | -0.476 | -0.103 | 0.729 | -0.28 | -0.242 | 0.363 | -0.193 | 0.31 | -1.79 (inactive) | -0.154 | -1.86 (inactive) | -0.569 (inactive) | 1.67 (inactive) | -1.23 (inactive) | -0.447 | -0.0762 | -0.218 | -0.348 | -0.0649
3 | C[C@]12C(=O)N(CCCCCO)[C@@H]3C(=O)N(c4ccc(Cl)cc4)CC=CC31O[C@@H]1/C=C\CCCOC(=O)C12 (stereo not given in full) | -0.39 | -0.711 | -0.83 | -1.47 | -0.271 | -1.27 | 0.428 | -0.431 | -1.31 | -0.576 (inactive) | -0.937 | -0.297 (inactive) | 1.45 (inactive) | 0.203 (inactive) | -0.416 (inactive) | -1.19 | -0.179 | -2.76 | -1.63 | 0.0607
4 | C#CCNS(=O)(=O)N(C)C | 0.446 | 0.928 | 0.17 | 0.276 | 0.103 | 0.203 | 0.497 | 0.643 | 0.0088 | 0.991 (inactive) | -0.006 | 0.251 (inactive) | -0.441 (inactive) | -0.882 (inactive) | 0.526 (inactive) | 0.0573 | -0.222 | 0.073 | 0.0442 | 0.666
5 | CN(C)CCCN1C(=O)[C@@]2(Cc3ccccc31)c1ccccc1C(=O)N(Cc1ccccc1)[C@H]2c1ccc(CO)cc1 | -0.201 | -0.153 | -0.0553 | 0.385 | 0.375 | 0.144 | -0.548 | 0.122 | 0.111 | 1.09 (inactive) | -0.173 | -5.06 (inactive) | -1.74 (inactive) | -0.491 (inactive) | -0.665 (inactive) | -0.394 | -0.128 | -0.158 | -0.105 | 0.463
6 | Cc1cc(C)c(C(O)C2C=CC3C(=O)N(c4ccccc4)C(=O)C3N2Nc2ccc([N+](=O)[O-])cc2)c(C)c1 (stereo not given) | 0.945 | 1.22 | 0.434 | 1.02 | 1.08 | 0.504 | -0.712 | 0.648 | 0.71 | 1.12 (inactive) | 0.243 | -1.1 (inactive) | -2.08 (inactive) | -0.0696 (inactive) | 0.691 (inactive) | 1.72 | 0.548 | 0.567 | 1.2 | 0.697
7 | COC(=O)[C@]1(Cc2ccccc2N=[N+]=[N-])N=C(c2ccc(OCCCO)cc2)O[C@@H]1c1ccccc1 | 0.334 | 1.09 | -0.141 | 0.215 | 0.313 | -0.101 | 1.02 | -0.489 | 0.244 | -2.2 (inactive) | 0.0416 | -5.29 (inactive) | -0.566 (inactive) | 2.59 (inactive) | 15.8 (active) | -0.189 | 0.125 | -0.53 | -0.23 | -0.148
8 | COC(=O)C(CC#Cc1ccc2c(c1)[C@]1(C(=O)N2)[C@H](c2ccc(O)cc2)N2[C@H](c3ccccc3)[C@H](c3ccccc3)OC(=O)[C@H]2[C@@H]1C(N)=O)C(=O)OC | -2.69 | -1.91 | -0.627 | -1.96 | -2.01 | -1.44 | 1.42 | -2.6 | -2.35 | -0.899 (inactive) | -0.206 | -1.94 (inactive) | -1.56 (inactive) | 0.212 (inactive) | -0.615 (inactive) | -1.42 | -0.153 | -1.15 | -0.491 | -0.907
9 | CCOC(=O)C1=CC[C@@H](c2cccc(Br)c2)N(S(=O)(=O)c2ccc(C)cc2)[C@H]1c1ccc([N+](=O)[O-])cc1 | 0.822 | 1.22 | 0.359 | 1.01 | 0.782 | 0.873 | 1.99 | 0.726 | 0.743 | 1.96 (inactive) | 0.559 | -2.18 (inactive) | -0.314 (inactive) | -0.63 (inactive) | 0.115 (inactive) | 1.22 | 0.157 | 0.907 | 0.469 | 0.778
10 | [N-]=[N+]=NCc1ccccc1[C@H]1OC(c2ccc(OCCCO)cc2)=N[C@@]1(Cc1ccccc1N=[N+]=[N-])C(=O)N1CCCCC1 | 2.35 | 1.23 | 0.529 | 0.974 | 1.34 | 1.56 | 2.16 | 0.68 | 0.681 | -1.9 (inactive) | 0.163 | -3.39 (inactive) | -0.567 (inactive) | 0.236 (inactive) | -1.04 (inactive) | 1.31 | 0.277 | 0.84 | 0.89 | 0.419
